From the supplement of paper PMC3334620
In all, about 33,000 sequences were measured (“E-score (-0.5 to 0.5)”: median about -0.035, highest 2% from about 0.35 on). Only a selection was taken, and the highest values are over-represented in it overall.

Molecular target: T1, Pdr3 (UniProt P33200)
T1 sequence: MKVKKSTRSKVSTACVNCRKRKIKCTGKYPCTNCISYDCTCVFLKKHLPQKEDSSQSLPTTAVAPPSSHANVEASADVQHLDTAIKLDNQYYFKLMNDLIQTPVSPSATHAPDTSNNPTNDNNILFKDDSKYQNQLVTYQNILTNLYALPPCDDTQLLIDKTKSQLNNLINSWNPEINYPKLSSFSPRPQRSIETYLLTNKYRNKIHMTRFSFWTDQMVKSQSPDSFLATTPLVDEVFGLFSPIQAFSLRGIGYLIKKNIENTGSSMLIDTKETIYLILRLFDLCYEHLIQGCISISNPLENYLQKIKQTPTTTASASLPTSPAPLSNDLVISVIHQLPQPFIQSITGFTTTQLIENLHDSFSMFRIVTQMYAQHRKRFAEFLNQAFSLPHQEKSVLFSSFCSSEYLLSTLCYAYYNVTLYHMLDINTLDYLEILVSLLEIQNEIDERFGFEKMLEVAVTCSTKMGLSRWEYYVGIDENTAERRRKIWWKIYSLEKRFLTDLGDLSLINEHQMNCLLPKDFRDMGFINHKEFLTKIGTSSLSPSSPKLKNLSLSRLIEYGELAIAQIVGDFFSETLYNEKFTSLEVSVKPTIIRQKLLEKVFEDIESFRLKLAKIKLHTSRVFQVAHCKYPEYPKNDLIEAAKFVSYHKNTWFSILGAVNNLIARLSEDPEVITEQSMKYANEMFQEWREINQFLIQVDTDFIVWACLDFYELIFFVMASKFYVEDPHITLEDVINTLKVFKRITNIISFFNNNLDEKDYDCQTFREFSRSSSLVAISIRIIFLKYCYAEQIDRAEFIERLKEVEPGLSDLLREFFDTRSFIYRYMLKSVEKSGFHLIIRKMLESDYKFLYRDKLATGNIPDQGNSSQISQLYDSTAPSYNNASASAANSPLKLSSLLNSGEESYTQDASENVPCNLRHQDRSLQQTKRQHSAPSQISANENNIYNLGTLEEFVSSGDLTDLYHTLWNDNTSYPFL
Assay: PBM E-score (8-mer binding enrichment) (E-score (-0.5 to 0.5)); higher = stronger / more preferred TF binding
Settings: protein concentration: 200 nM; construct: GST-full length
Procedure: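 Universal 'all 10-mer' protein binding microarrays (Agilent AMADID 015681) probed with GST-tagged S. cerevisiae TFs (full-length or DBD) made by in vitro transcription/translation (PURExpress), about 100-200 nM. Bound TF was detected with fluorescent anti-GST. Each ungapped 8-mer (which stands for itself and its reverse complement) is scored by the PBM enrichment score (E-score), a modified Wilcoxon-Mann-Whitney statistic from -0.5 to +0.5, computed with the Universal PBM Analysis Suite. Scale: above 0.35 generally sequence-specific binding.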

Question: For CACCGCGG, which “PBM E-score” value is on record?
Answer: 0.452

Question: Which “PBM E-score” value does the source give for ACTTCCAA here?
Answer: -0.127

Question: For AACGTGAT, which “PBM E-score” value is on record?
Answer: -0.0792

Question: For ACGGAACT, which “PBM E-score” value is on record?
Answer: 0.48

Question: How did the “PBM E-score” value turn out when ATCGGACC was run?
Answer: 0.313

Question: ACTCCAGT was tested. Which “PBM E-score” value did it give?
Answer: -0.118

Question: For CGAACTCG, which “PBM E-score” value is on record?
Answer: 0.17

Question: How did the “PBM E-score” value turn out when AATCTCCG was run?
Answer: 0.322

Question: How did the “PBM E-score” value turn out when ATCACGGA was run?
Answer: 0.391

Question: Which “PBM E-score” value does the source give for GCGGGACC here?
Answer: 0.323

Question: ACCCTCAA was tested. Which “PBM E-score” value did it give?
Answer: -0.158

Question: With GTCTGACA as the sequence, how does the “PBM E-score” value read?
Answer: 0.159

Question: How did the “PBM E-score” value turn out when TGGGATAA was run?
Answer: -0.102

Question: Which “PBM E-score” value does the source give for CGCCCGGC here?
Answer: 0.293

Question: For AGCGGATG, which “PBM E-score” value is on record?
Answer: 0.191

Question: CTGGGAAG was tested. Which “PBM E-score” value did it give?
Answer: -0.176

Question: How did the “PBM E-score” value turn out when ATAACGGA was run?
Answer: 0.386

Question: For GTTGCCTA, which “PBM E-score” value is on record?
Answer: 0.0329

Question: Which “PBM E-score” value does the source give for TAGGAACA here?
Answer: -0.0452

Question: AGGAGCGA was tested. Which “PBM E-score” value did it give?
Answer: -0.199

Question: With AGGAGTGC as the sequence, how does the “PBM E-score” value read?
Answer: -0.0635

Question: CCTTCCGC was tested. Which “PBM E-score” value did it give?
Answer: 0.38

Question: How did the “PBM E-score” value turn out when ATTCACCG was run?
Answer: 0.254

Question: With GATCGGAA as the sequence, how does the “PBM E-score” value read?
Answer: 0.424

Question: For ACGGGACC, which “PBM E-score” value is on record?
Answer: 0.241

Question: How did the “PBM E-score” value turn out when GTTCGGAA was run?
Answer: 0.431

Question: Which “PBM E-score” value does the source give for ACGTCGGA here?
Answer: 0.175

Question: For CCGGAGAG, which “PBM E-score” value is on record?
Answer: 0.363

Question: For CCCTGAAA, which “PBM E-score” value is on record?
Answer: -0.0909

Question: How did the “PBM E-score” value turn out when AGGATCTA was run?
Answer: -0.352

Question: With GGAGATGA as the sequence, how does the “PBM E-score” value read?
Answer: 0.094

Question: Which “PBM E-score” value does the source give for AAACCATT here?
Answer: -0.226

Question: For CGTAACAC, which “PBM E-score” value is on record?
Answer: -0.0629

Question: GGGAAGTA was tested. Which “PBM E-score” value did it give?
Answer: 0.097

Question: For CCGGCCGA, which “PBM E-score” value is on record?
Answer: 0.372

Question: GTGACGGA was tested. Which “PBM E-score” value did it give?
Answer: 0.31

Question: With GCAAGCCC as the sequence, how does the “PBM E-score” value read?
Answer: -0.0061

Question: With CTTATCCA as the sequence, how does the “PBM E-score” value read?
Answer: -0.00809

Question: With CGATCGGA as the sequence, how does the “PBM E-score” value read?
Answer: 0.196

Question: For CGCGGCGA, which “PBM E-score” value is on record?
Answer: 0.374

Question: How did the “PBM E-score” value turn out when ACCGCCCG was run?
Answer: 0.227

Question: How did the “PBM E-score” value turn out when CACCCGTC was run?
Answer: 0.215

Question: With TCGGAAGA as the sequence, how does the “PBM E-score” value read?
Answer: 0.359

Question: How did the “PBM E-score” value turn out when CGATCCCA was run?
Answer: 0.067

Question: AAGGAAAC was tested. Which “PBM E-score” value did it give?
Answer: 0.0238

Question: CATGGAAC was tested. Which “PBM E-score” value did it give?
Answer: -0.0483

Question: Which “PBM E-score” value does the source give for CCGGCCGG here?
Answer: 0.472

Question: Which “PBM E-score” value does the source give for AATTCGCA here?
Answer: 0.255

Question: For GAGGGTTA, which “PBM E-score” value is on record?
Answer: -0.131

Question: Which “PBM E-score” value does the source give for CACGTGGA here?
Answer: -0.0333

Question: ACCCGCCA was tested. Which “PBM E-score” value did it give?
Answer: 0.0368

Question: With CTCATTCC as the sequence, how does the “PBM E-score” value read?
Answer: 0.356

Question: How did the “PBM E-score” value turn out when ATCGGAAC was run?
Answer: 0.469

Question: How did the “PBM E-score” value turn out when ACTTTCCG was run?
Answer: 0.417

Question: Which “PBM E-score” value does the source give for CTAGGAAC here?
Answer: -0.0409

Question: ACATTCCA was tested. Which “PBM E-score” value did it give?
Answer: -0.0365

Question: For AAGACCAA, which “PBM E-score” value is on record?
Answer: -0.0835

Question: For CTGCCGCC, which “PBM E-score” value is on record?
Answer: -0.0369

Question: ATGTCTGA was tested. Which “PBM E-score” value did it give?
Answer: -0.106

Question: With GATCGGGA as the sequence, how does the “PBM E-score” value read?
Answer: 0.171

Question: Which “PBM E-score” value does the source give for ATCCCCGA here?
Answer: 0.303

Question: How did the “PBM E-score” value turn out when TACCGGTA was run?
Answer: 0.103

Question: Which “PBM E-score” value does the source give for ACGGGATG here?
Answer: 0.283

Question: Which “PBM E-score” value does the source give for CCGTTCCA here?
Answer: 0.207

Question: AGTCCGCC was tested. Which “PBM E-score” value did it give?
Answer: 0.324

Question: How did the “PBM E-score” value turn out when TCTCTACA was run?
Answer: -0.249

Question: ATCCCGCA was tested. Which “PBM E-score” value did it give?
Answer: 0.21

Question: Which “PBM E-score” value does the source give for AAATCCGG here?
Answer: 0.39

Question: With CTTCCAAA as the sequence, how does the “PBM E-score” value read?
Answer: -0.155

Question: How did the “PBM E-score” value turn out when ACTACGGG was run?
Answer: 0.118

Question: How did the “PBM E-score” value turn out when CTCACCAA was run?
Answer: 0.136

Question: With CCTATCCC as the sequence, how does the “PBM E-score” value read?
Answer: 0.188

Question: GCCTCATA was tested. Which “PBM E-score” value did it give?
Answer: 0.0142

Question: With TCGGACGA as the sequence, how does the “PBM E-score” value read?
Answer: 0.233

Question: For ATGGGCCG, which “PBM E-score” value is on record?
Answer: 0.0292

Question: How did the “PBM E-score” value turn out when GTTTCCAA was run?
Answer: -0.274

Question: For AGTATTGC, which “PBM E-score” value is on record?
Answer: -0.0115

Question: With TCCATGGA as the sequence, how does the “PBM E-score” value read?
Answer: 0.423

Question: For CGGAAAGC, which “PBM E-score” value is on record?
Answer: 0.415

Question: Which “PBM E-score” value does the source give for AATTCCAT here?
Answer: 0.156

Question: With AGTCATGG as the sequence, how does the “PBM E-score” value read?
Answer: -0.234

Question: Which “PBM E-score” value does the source give for TGGAAACA here?
Answer: -0.184

Question: With CGATCTGA as the sequence, how does the “PBM E-score” value read?
Answer: 0.0713

Question: How did the “PBM E-score” value turn out when CGTTCCAA was run?
Answer: -0.0612

Question: AGACGGGC was tested. Which “PBM E-score” value did it give?
Answer: 0.0159

Question: How did the “PBM E-score” value turn out when CCCTCGGA was run?
Answer: 0.373

Question: Which “PBM E-score” value does the source give for ACGTTCCT here?
Answer: 0.0124

Question: For AGCTAGTC, which “PBM E-score” value is on record?
Answer: -0.0629

Question: With AGGGATTC as the sequence, how does the “PBM E-score” value read?
Answer: -0.0434
